# Structures can show the parent of a compound that is named as a salt.
# Key:
# Conditions in all cases: 20 µM; incubation time: 27 h, anaerobic, 37 °C;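 for the amine columns active = adjusted P below 0.05 in both replicates with a change the same way and a mean fold change under 0.8 or over 1.25; inactive = the rest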
# [1] = tested on: Clostridium sporogenes DSM 1664; assay: growth (OD595) fold change vs plate DMSO controls (fold change (ratio)); higher = more growth
# Outline: (§1)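 Absorbance at 595 nm was read after shaking the anaerobic mGAM cultures, which had grown in 96-well plates for 27 h at 37 °C. After blank subtraction and background correction against 20 µM compound solutions in water, a calibration factor of 5 gave OD values. Growth is the fold change against the median of the plate's DMSO controls. Values are the mean of 2 biological replicates, with fold changes above 1.5 set to NA.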
# Escherichia coli IAI1 [2] = assay: as above
# Outline: as §1
# [3] = tested on: Klebsiella aerogenes DSM 30053; assay: as above
# Outline: as §1
# [4] = tested on: Ruminococcus gnavus DSM 108212; assay: as above
# Outline: as §1
# [5] = tested on: Klebsiella aerogenes DSM 30053; assay: fold change of Histamine concentration vs plate DMSO controls (fold change (ratio)); higher = more amine produced, active = hit call of the paper (significant change in both replicates, either direction)
# Outline: (§2)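 Extracts of whole anaerobic mGAM cultures were analysed for amines by LC–triple-quadrupole MS with dynamic MRM and external calibration curves, with drift corrected within batch. Four gut strains were grown at 37 °C for 27 h in 80 µL wells with compounds at 20 µM final, sweeteners at 50 µM final. Each value expresses fold change over plate DMSO controls. The average of 2 biological replicates is shown.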
# [6] = tested on: Clostridium sporogenes DSM 1664; assay: fold change of Tryptamine concentration vs plate DMSO controls (fold change (ratio)); higher = more amine produced, active = hit call of the paper (significant change in both replicates, either direction)
# Outline: as §2
# [7] = tested on: Ruminococcus gnavus DSM 108212; assay: as above
# Outline: as §2
# Escherichia coli IAI1 [8] = assay: fold change of Putrescine concentration vs plate DMSO controls (fold change (ratio)); higher = more amine produced, active = hit call of the paper (significant change in both replicates, either direction)
# Outline: as §2
# [9] = tested on: Klebsiella aerogenes DSM 30053; assay: as above
# Outline: as §2
# Escherichia coli IAI1 [10] = assay: fold change of Cadaverine concentration vs plate DMSO controls (fold change (ratio)); higher = more amine produced, active = hit call of the paper (significant change in both replicates, either direction)
# Outline: as §2
# [11] = tested on: Klebsiella aerogenes DSM 30053; assay: as above
# Outline: as §2
# [12] = tested on: Ruminococcus gnavus DSM 108212; assay: fold change of 2-Phenylethylamine concentration vs plate DMSO controls (fold change (ratio)); higher = more amine produced, active = hit call of the paper (significant change in both replicates, either direction)
# Outline: as §2
SMILES,growth [1],growth (Escherichia coli IAI1 [2]),growth [3],growth [4],fold change of Histamine concentration [5],fold change of Tryptamine concentration [6],fold change of Tryptamine concentration [7],fold change of Putrescine concentration (Escherichia coli IAI1 [8]),fold change of Putrescine concentration [9],fold change of Cadaverine concentration (Escherichia coli IAI1 [10]),fold change of Cadaverine concentration [11],fold change of 2-Phenylethylamine concentration [12]
CON(C)C(=O)Nc1ccc(Cl)c(Cl)c1,1.07,1.01,1.01,1.07,0.924 (inactive),1.02 (inactive),0.969 (inactive),0.982 (inactive),1.02 (inactive),1.02 (inactive),1 (inactive),0.976 (inactive)
CCCN(CCC)N=O [NDPA (N-nitrosodipropylamine)],0.977,0.974,0.99,0.958,1.01 (inactive),1.03 (inactive),1.06 (inactive),0.969 (inactive),0.982 (inactive),0.874 (inactive),1.01 (inactive),1.07 (inactive)
CNC(=O)Oc1cccc2ccccc12,1.12,0.98,1,0.969,0.989 (inactive),0.933 (inactive),0.989 (inactive),1.06 (inactive),1.01 (inactive),0.965 (inactive),1.01 (inactive),0.97 (inactive)
CCN(CC)C(C)C(=O)c1ccccc1 (stereo not given) [Amfepramone hydrochloride],1.04,1.05,1.02,1.06,0.955 (inactive),1.03 (inactive),1.06 (inactive),1.06 (inactive),0.982 (inactive),0.938 (inactive),1.01 (inactive),1.06 (inactive)
COP(=S)(OC)Oc1ccc(SC)c(C)c1,1.1,1.09,0.997,0.973,0.959 (inactive),1.02 (inactive),1.08 (inactive),0.971 (inactive),0.989 (inactive),0.98 (inactive),1.04 (inactive),1.12 (inactive)
O=c1c2ccccc2[se]n1-c1ccccc1 [Ebselen],1.02,1.12,1.14,1.14,0.916 (inactive),0.823 (inactive),0.801 (inactive),1.02 (inactive),0.959 (inactive),0.953 (inactive),0.984 (inactive),0.851 (inactive)
O=C(O[C@H]1C[N+]2(CCCOc3ccccc3)CCC1CC2)C(O)(c1cccs1)c1cccs1 [Aclidinium bromide],1.12,1.08,1.03,1.14,1.05 (inactive),1.01 (inactive),0.985 (inactive),1.08 (inactive),1 (inactive),0.982 (inactive),1 (inactive),0.963 (inactive)
C#CCOc1ccc(CCNC(=O)C(OCC#C)c2ccc(Cl)cc2)cc1OC (stereo not given),1,1.06,1.03,0.954,0.95 (inactive),0.986 (inactive),0.989 (inactive),1.05 (inactive),1.01 (inactive),0.933 (inactive),1.01 (inactive),0.964 (inactive)
CC(C)OC(=O)Nc1cccc(Cl)c1,1.05,1.04,1.05,0.957,0.972 (inactive),0.989 (inactive),1.02 (inactive),0.987 (inactive),0.984 (inactive),0.927 (inactive),1.01 (inactive),1.06 (inactive)
O=P1(N(CCCl)CCCl)NCCCO1 (stereo not given) [Cyclophosphamide],0.997,1.02,0.997,1.11,1.03 (inactive),0.997 (inactive),1.02 (inactive),1.01 (inactive),1.01 (inactive),1.02 (inactive),0.999 (inactive),1.03 (inactive)
O=[N+]([O-])O[C@@H]1CO[C@H]2[C@@H]1OC[C@@H]2O [Isosorbide mononitrate],0.988,0.984,1.07,1.31,0.975 (inactive),0.938 (inactive),0.984 (inactive),0.959 (inactive),1.05 (inactive),0.975 (inactive),1.04 (inactive),0.946 (inactive)
CC(C1CC1)C(O)(Cn1cncn1)c1ccc(Cl)cc1 (mixture of isomers),0.851,0.991,0.991,0.941,1.01 (inactive),0.92 (inactive),0.994 (inactive),1.01 (inactive),0.996 (inactive),1 (inactive),0.995 (inactive),0.953 (inactive)
C=C[C@H]1CN2CC[C@H]1C[C@H]2[C@H](OC(=O)OCC)c1ccnc2ccc(OC)cc12 [Quinine ethyl carbonate],1.08,1.01,1.01,0.915,0.967 (inactive),1.01 (inactive),0.955 (inactive),1.03 (inactive),0.985 (inactive),1.01 (inactive),0.993 (inactive),1.03 (inactive)
CCN(CC)N=O [NDEA (N-nitrosodiethylamine)],1.13,1.04,1.09,1.04,0.928 (inactive),1 (inactive),1.01 (inactive),1.01 (inactive),0.999 (inactive),1.03 (inactive),1.01 (inactive),1.01 (inactive)
NCC(O)c1ccc(O)cc1 (stereo not given) [Octopamine hydrochloride],0.798,1.03,0.986,0.994,1.04 (inactive),1.04 (inactive),0.937 (inactive),1.11 (inactive),1.02 (inactive),1.01 (inactive),1 (inactive),0.875 (inactive)
CC(C)(C)NCC(O)c1cc(Cl)c(N)c(Cl)c1 (stereo not given) [Clenbuterol hydrochloride],1.03,1.02,1.01,1.13,0.983 (inactive),0.986 (inactive),1.02 (inactive),0.991 (inactive),0.983 (inactive),0.987 (inactive),1 (inactive),1.02 (inactive)
CC[C@@]1([C@@H]2O[C@@H]([C@H]3O[C@@](O)(CO)[C@H](C)C[C@@H]3C)C[C@@H]2C)CC[C@H]([C@]2(C)CC[C@]3(C[C@H](O)[C@@H](C)[C@@H]([C@@H](C)[C@@H](OC)[C@H](C)C(=O)O)O3)O2)O1 [Monensin sodium salt],0.0614,1.09,1,0.204,0.975 (inactive),0.0398 (active),0.0682 (active),1.09 (inactive),1 (inactive),0.966 (inactive),0.999 (inactive),0.0948 (active)
CCN(C)C(=O)Oc1cccc([C@H](C)N(C)C)c1 [Rivastigmine],0.985,1.03,1.02,1.05,0.987 (inactive),1.18 (inactive),1.13 (inactive),0.958 (inactive),0.993 (inactive),0.937 (inactive),1.03 (inactive),1.18 (inactive)
CCc1nn(C)c(C(=O)NCc2ccc(Oc3ccc(C)cc3)cc2)c1Cl,0.969,1.02,1.01,1.17,0.963 (inactive),0.927 (inactive),1.02 (inactive),0.947 (inactive),1 (inactive),1.01 (inactive),0.998 (inactive),1.04 (inactive)
CCOCn1c(-c2ccc(Cl)cc2)c(C#N)c(Br)c1C(F)(F)F,0.89,1,1.01,0.948,1 (inactive),0.999 (inactive),1.02 (inactive),1.03 (inactive),0.999 (inactive),1.03 (inactive),0.983 (inactive),1.01 (inactive)
CN1[C@@H]2C[C@@H](OC(=O)[C@H](CO)c3ccccc3)C[C@H]1[C@@H]1O[C@@H]12 [Scopolamine hydrochloride],1.07,1.01,1.03,1.08,0.953 (inactive),1.2 (inactive),1.08 (inactive),1.17 (inactive),0.965 (inactive),0.948 (inactive),1.02 (inactive),1.12 (inactive)
CN(C)[C@@H]1C(=O)C(C(N)=O)=C(O)[C@@]2(O)C(=O)C3=C(O)c4c(O)cccc4[C@@](C)(O)[C@H]3[C@H](O)[C@@H]12 [Oxytetracycline dihydrate],0.0153,0.133,0.113,0.955,0.0509 (active),0.0182 (active),0.898 (inactive),0.279 (active),0.46 (active),0.113 (active),0.413 (active),0.92 (inactive)
C[C@]12CC[C@H](O)CC1=CC[C@@H]1[C@@H]2CC[C@]2(C)C(=O)CC[C@@H]12 [Prasterone],1.17,1.01,1.04,1.07,0.984 (inactive),0.972 (inactive),0.985 (inactive),1 (inactive),0.999 (inactive),1.05 (inactive),0.991 (inactive),1 (inactive)
CNC(=O)/C=C(\C)OP(=O)(OC)OC,1.06,1.01,1.01,0.948,1.01 (inactive),1.05 (inactive),0.985 (inactive),0.968 (inactive),0.986 (inactive),1.05 (inactive),0.998 (inactive),1.06 (inactive)
CC[C@H]1CCC[C@H](O[C@H]2CC[C@H](N(C)C)[C@@H](C)O2)[C@@H](C)C(=O)C2=C[C@@H]3[C@@H](C=C(C)[C@@H]4C[C@@H](O[C@@H]5O[C@@H](C)[C@H](OC)[C@@H](OC)[C@H]5OC)C[C@@H]34)[C@@H]2CC(=O)O1.CC[C@H]1CCC[C@H](O[C@H]2CC[C@H](N(C)C)[C@@H](C)O2)[C@@H](C)C(=O)C2=C[C@H]3[C@@H]4C[C@H](O[C@@H]5O[C@@H](C)[C@H](OC)[C@@H](OC)[C@H]5OC)C[C@H]4C=C[C@H]3C2CC(=O)O1,1.03,0.983,1.01,0.919,0.93 (inactive),0.96 (inactive),0.984 (inactive),1.02 (inactive),0.991 (inactive),1.01 (inactive),0.992 (inactive),0.982 (inactive)

# Reference: the supplement of paper PMC12494721
